Screens deposited in PubChem by several laboratories.
KLF5 inhibitor – KLF5 expression inhibitors, primary screen, DLD-1 cells, luminescence; DLD-1 KLF5 promoter-luciferase reporter; inhibition, % at 5 µM; 290,000 tested, 0.23% active;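 active = inhibition above a per-plate limit of that plate's mean compound inhibition plus 3 SD, cut at about 60% in these data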;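 also: higher means less KLF5 promoter-driven luciferase light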
BaF3 parental – parental Ba/F3 cell viability inhibition, counter-screen for JAK2V617F inhibitor project, murine pro-B, CellTiter-Glo luminescence. CellTiter-Glo ATP luminescence. inhibition, % at 5.6 µM. AID 1486, 2009. 220,000 tested, 1.1% active;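 active = inhibition above a per-campaign cutoff, the mean inhibition of all tested compounds plus 3 SD, cut at about 27% in these data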
Ba/F3 V617F tox – reduced viability of JAK2V617F-dependent Ba/F3 cells, primary screen, JAK2V617F inhibitor project, cell-based, Ba/F3 EpoR-JAK2V617F, luminescence. ATP luminescence. inhibition, % at 5.6 µM. 220,000 tested, 1.1% active. AID 1446, 2008;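 active = inhibition above the campaign mean plus 3 SD over all tested compounds, cut at about 24% in these data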;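 also: cytokine-independent growth of Ba/F3 cells driven by EpoR plus mutant JAK2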
APP transl inh – inhibitors of APP translation via 5'UTR reporter, primary screen, APP 5'UTR luciferase, SH-SY5Y cells; SH-SY5Y APP 5'UTR-luciferase reporter, luminescence; inhibition, % at 2 µM; 190,000 tested, 0.82% active; AID 1285, 2008;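 active = inhibition above a set limit, derived from the sample mean plus 3 SD, cut at about 45% in these data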
IEC-6 cytotox – cytotoxicity in IEC-6 intestinal epithelial cells, primary screen, cytotoxicity control for KLF5 inhibitor project, cell-based, luminescence | IEC-6 cytotoxicity, luminescence viability | inhibition, % at 5 µM | 290,000 tested, 0.78% active | AID 1825, 2009; in the data active = inhibition above about 22%
BaF3 parental 2 – parental Ba/F3 cell viability inhibition, counter-screen for JAK2V617F inhibitor project, murine pro-B, CellTiter-Glo luminescence. shares compounds with Ba/F3 V617F tox. cells kept alive by added IL-3. inhibition, % at 5.6 µM. 580 tested, 31% active;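 active = cell growth inhibition above the hit limit set in the earlier mutant JAK2 cell screen, cut at about 27% in these data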
JAK2V617F confrm – viability loss in Ba/F3 EpoR-JAK2V617F cells, confirmation, JAK2V617F inhibitor project, cell-based, luminescence, triplicate; 580 tested, 66% active; inhibition, % at 5.6 µM; CellTiter-Glo luminescence; shares compounds with Ba/F3 V617F tox;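 active = mean inhibition above the hit cutoff derived in the earlier primary screen, cut at about 25% in these data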;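 also: higher means lower luminescence from reduced cell ATP and viability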
Of the large screens only hits and unclear results are named; the others gave an inactive call (follow-up assays come after a bar, where shown). Sampled rows, rich in hits. Any-hit rate of the full collection: about 1.8%.

C1=C(c2ccccc2)Nc2ccccc2N=C1c1ccccc1	Ba/F3 V617F tox 101.7 | BaF3 parental 2 inactive | JAK2V617F confrm inactive
COc1ccc(-c2nnc(SCC(=O)Nc3ncc(C)s3)n2-c2ccccc2)cc1OC	Ba/F3 V617F tox 85.5 | BaF3 parental 2 inactive | JAK2V617F confrm inactive
CC(C)CC1NC(=S)N(Cc2ccccc2)C1=O (stereo not drawn)	none
COc1ccc(CCC(=O)NCCNC(=O)CCc2ccc(OC)cc2)cc1	none (no result: BaF3 parental, Ba/F3 V617F tox, APP transl inh)
Cc1cccc(OCC(O)Cn2c(=N)n(Cc3ccccc3)c3ccccc32)c1 (stereo not drawn)	Ba/F3 V617F tox 26 (no result: APP transl inh) | BaF3 parental 2 inactive | JAK2V617F confrm 32
CCN(CC)S(=O)(=O)c1cccc(C(=O)N/N=C/c2cccc(O)c2O)c1	APP transl inh 50.0
COc1cc(C(=O)N/N=C(\C)c2ccc3c(c2)OCO3)cc(OC)c1OC	BaF3 parental 72, Ba/F3 V617F tox 73, APP transl inh 91, IEC-6 cytotox 89
COCCCNC(=S)NNC(=O)C1CC1c1ccc(C(C)(C)C)cc1 (stereo not drawn)	BaF3 parental 37.9
CCN(CC)c1ccc2c(c1)OC(N)=C(C#N)C2c1cccnc1 (stereo not drawn)	Ba/F3 V617F tox 83, APP transl inh 94 | BaF3 parental 2 78 | JAK2V617F confrm 98
CCCCCCCCSc1nnc(/N=C/N(C)C)s1	none (no result: APP transl inh)
COc1ccc2sc(/C=C/c3ccccc3O)[n+](C)c2c1	none
CCCc1cc(=O)[nH]c(SCC(=O)N(C)CC(=O)Nc2ccccc2CC)n1	none
Brc1ccc(-c2nnc3sc(CN4CCC5(CC4)OCCO5)cn23)cc1	none
CCCC(=O)N/C(N)=N/c1nc(C)c2cc(C)ccc2n1	none (no result: APP transl inh)
COc1ccc(OCC(O)Cn2c(=N)n(Cc3ccccc3)c3ccccc32)cc1 (stereo not drawn)	Ba/F3 V617F tox 68 | BaF3 parental 2 inactive | JAK2V617F confrm 35
Cc1cc(NC(=O)NC2(C(F)(F)F)Oc3ccc(Cl)cc3O2)no1 (stereo not drawn)	BaF3 parental 28, Ba/F3 V617F tox 51
O=S1(=O)C=C(Sc2nc3ccccc3s2)c2ccccc21	BaF3 parental 105, Ba/F3 V617F tox 101, APP transl inh 96, IEC-6 cytotox 72
Cc1cc(Br)ccc1NC(=O)CNC(=O)Cn1ncc(Cl)c(Cl)c1=O	APP transl inh 96
CCOC(=O)c1c(NC(C)=O)sc2c(O)c(Br)cc(Br)c12	none
CC(=O)C1=C(c2ccc(Br)cc2)C(=O)c2ccccc2C1=O	Ba/F3 V617F tox 26, APP transl inh 68 | BaF3 parental 2 105 | JAK2V617F confrm 98
COc1ccc(Nc2nc(N)nc(CCl)n2)cc1	Ba/F3 V617F tox 45 (no result: APP transl inh) | BaF3 parental 2 inactive | JAK2V617F confrm 65
CC(=O)Nc1ccc(S(=O)(=O)NCc2ccccn2)cc1	none
Cc1cc(C)cc(S(=O)(=O)c2cn(C)c3cc(N4CCN(C)CC4)c(F)cc3c2=O)c1	none (no result: BaF3 parental, Ba/F3 V617F tox, APP transl inh)
CCOC(=O)Cc1ccc(NC(=O)c2ccc(C(C)(C)C)cc2)cc1	APP transl inh 71
CCOCCCNC(=O)c1cc2c(s1)-c1ccccc1SC2	none (no result: BaF3 parental, Ba/F3 V617F tox, APP transl inh)
Cc1cc(NC(=O)CSc2nc(-c3ccco3)cc(C(F)(F)F)n2)no1	Ba/F3 V617F tox 61, IEC-6 cytotox 46 | BaF3 parental 2 48 | JAK2V617F confrm 90
S=C(NC1CC1)NC1CCCc2ccccc21 (stereo not drawn)	none
CCOC(=O)c1c(-c2ccccc2)csc1NC(=O)c1cc2ccccc2oc1=O	none
O=C(Nc1ccccc1C(=O)O)c1ccc(Br)o1	Ba/F3 V617F tox 24 | BaF3 parental 2 inactive | JAK2V617F confrm inactive
Oc1ccc(CN2CCC(Cc3ccccc3)CC2)c2cccnc12	Ba/F3 V617F tox 83, APP transl inh 58 | BaF3 parental 2 84 | JAK2V617F confrm 98
CCN1CCc2c(C#N)c(NCc3ccccc3)nc(N(CC)CC)c2C1	BaF3 parental 50
CC1(C)Oc2ccc(C(=O)NNC(=O)Nc3ccccc3)cc2NC1=O	none (no result: BaF3 parental, Ba/F3 V617F tox, APP transl inh)
Cc1cc2ccccn2c1C(=O)c1cccc([N+](=O)[O-])c1	none
CC(C)(C)C(=O)Nc1ccc(C(=O)NCc2cccnc2)cc1	none
O=C(NC(=S)NCc1cccnc1)c1ccc([N+](=O)[O-])cc1	none
O=C(CCN1CCN(Cc2ccccc2)CC1)NNC(=O)Nc1cccc([N+](=O)[O-])c1	none (no result: BaF3 parental, Ba/F3 V617F tox, APP transl inh)
COc1ccccc1N1CCN(CCOc2c(OC)cccc2OC)CC1	Ba/F3 V617F tox 26 | BaF3 parental 2 inactive | JAK2V617F confrm inactive
CC(=O)c1cccc(NC(=O)/C=C/c2ccc([N+](=O)[O-])s2)c1	Ba/F3 V617F tox 101, APP transl inh 81 | BaF3 parental 2 106 | JAK2V617F confrm 100
OC(c1cc(-c2ccc(Cl)cc2)nc2ccccc12)C1CCCCN1 (stereo not drawn)	Ba/F3 V617F tox 65, IEC-6 cytotox 34 (no result: APP transl inh) | BaF3 parental 2 inactive | JAK2V617F confrm inactive
O=C(N/N=C\c1c(O)ccc2ccccc12)c1ccc(S(=O)(=O)N2CCCCC2)cc1	APP transl inh 86
Fc1cccc(NCCc2c[nH]c3ccccc23)n1	none (no result: BaF3 parental, Ba/F3 V617F tox, APP transl inh)
Cc1ccc(N/C(=C\C(=O)c2ccccc2)C(=O)O)cc1	Ba/F3 V617F tox 40 | BaF3 parental 2 inactive | JAK2V617F confrm inactive
O=C(CCl)N=c1sccn1Cc1ccccc1Cl	Ba/F3 V617F tox 99, IEC-6 cytotox 100 (no result: APP transl inh) | BaF3 parental 2 inactive | JAK2V617F confrm 99
CC1CCN(CCCNC(=O)c2cc3c(Cl)nc4ccccc4c3s2)CC1	Ba/F3 V617F tox 34 | BaF3 parental 2 inactive | JAK2V617F confrm 71
Nc1nc(CCl)nc(Nc2ccc3ccccc3c2)n1	Ba/F3 V617F tox 100, IEC-6 cytotox 47 (no result: APP transl inh) | BaF3 parental 2 inactive | JAK2V617F confrm 99
Nc1nc(Cl)nc(N(c2ccccc2)c2ccccc2)n1	none
O=C(Nc1cc(S(=O)(=O)N2CCOCC2)ccc1Cl)C(=O)c1c(-c2ccccc2)cc2ccccn12	none
O=C(N/N=C/c1c(O)ccc2ccccc12)c1ccc(CO)nc1	none (no result: BaF3 parental, Ba/F3 V617F tox, APP transl inh)
